Measurements published in PubChem BioAssay (NCATS).
Records with an inconclusive call do not appear. A call without a number means that no potency is given here. Values without a mark were called inactive. The source made the active and inactive calls. Calls come from the whole dose curve; as a rule, active = well fitted curve in the direction sought with a large enough effect; inconclusive = small, poorly fitted or top-dose-only effect, or another doubt; inactive = no such curve, though single readings can be large; an effect the other way counts as inactive or inconclusive.

Key:
[1] = Quantitative highthroughput screen to assess conditional lethalithy of NOMO1 cells grown in RPMI1640 with untreated serum (RPMI+s) (AID 1963876); conditions: NOMO1 AML cells in RPMI+serum, CellTiter-Glo viability, 48 h; series mostly up to 45.8 µM; note: nearly all actives have a fitted effect of over 35% in size
Method in brief: (§1)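 Each medium arm—HPLM with 10% dialyzed FBS, or RPMI1640 with 5 mM glucose and 10% untreated or dialyzed FBS—was screened against an 11-point, 3-fold compound titration for 48 h at 37 °C, with CellTiter-Glo luminescence as endpoint.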

[2] = Quantitative highthroughput screen to assess conditional lethalithy of NOMO1 cells grown in RPMI1640 with dialyzed fetal bovine serum (RPMI+ds) (AID 1963877); conditions: NOMO1 in RPMI+dialyzed FBS viability, ATP luminescence, 48 h; series mostly up to 45.8 µM; note: nearly all actives have a fitted effect of over 30% in size
Method in brief: as §1

[3] = Quantitative highthroughput screen to assess conditional lethalithy of P12 Ichikawa cells grown in Human Plasma-Like Medium with dialyzed fetal bovine serum (HPLM+ds) (AID 1963879); conditions: ATP luminescence, 48 h; Potency: viability; series mostly up to 45.8 µM; note: nearly all actives have a fitted effect of over 35% in size
Method in brief: as §1

[4] = Quantitative highthroughput screen to assess conditional lethalithy of P12 Ichikawa cells grown in RPMI1640 with dialyzed fetal bovine serum (RPMI+ds) (AID 1963880); conditions: ATP luminescence, 48 h; Potency: P12-Ichikawa viability; series mostly up to 45.8 µM; note: nearly all actives have a fitted effect of over 35% in size
Method in brief: as §1

[5] = Quantitative highthroughput screen to assess conditional lethalithy of P12 Ichikawa cells grown in RPMI1640 with untreated serum (RPMI+s) (AID 1963881); conditions: ATP luminescence, 48 h; Potency: viability; series mostly up to 45.8 µM; note: nearly all actives have a fitted effect of over 35% in size
Method in brief: as §1

[6] = Quantitative highthroughput screen to assess conditional lethalithy of SEM cells grown in Human Plasma-Like Medium with dialyzed fetal bovine serum (HPLM+ds) (AID 1963882); conditions: SEM B-ALL cells in HPLM+ds, CellTiter-Glo viability, 48 h; series mostly up to 45.8 µM; note: nearly all actives have a fitted effect of over 35% in size
Method in brief: as §1

[7] = Quantitative highthroughput screen to assess conditional lethalithy of SEM cells grown in RPMI1640 with unreated serum (RPMI+s) (AID 1963883); conditions: SEM B-ALL cells, CellTiter-Glo viability, 48 h; series mostly up to 45.8 µM; note: nearly all actives have a fitted effect of over 35% in size
Method in brief: as §1

[8] = Quantitative highthroughput screen to assess conditional lethalithy of SEM cells grown in RPMI1640 with dialyzed fetal bovine serum (RPMI+ds) (AID 1963884); conditions: SEM B-ALL cells, RPMI+dialyzed FBS, CellTiter-Glo viability, 48 h; series mostly up to 45.8 µM; note: nearly all actives have a fitted effect of over 35% in size
Method in brief: as §1

[9] = Cellular viability qHTS for adrenocortical cancer (ACC) cell line NCI-H295R (AID 1963990); conditions: CellTiter-Glo ATP luminescence, 48 h; series mostly up to 46.1 µM; note: nearly all actives have a fitted effect of over 60% in size
Method in brief: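 Adrenocortical carcinoma cells, suspended at 300 000 cells/mL in serum-free DMEM plus ITS, rested overnight before pin transfer of compound. After two days' incubation, ATP-dependent luminescence was recorded and curve-fitted.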

[10] = Quantitative highthroughput screen to assess conditional lethalithy of NOMO1 cells grown in Human Plasma-Like Medium with dialyzed fetal bovine serum (HPLM+ds) (AID 1963878); conditions: NOMO1 AML cells in HPLM+ds, CellTiter-Glo viability, 48 h; series mostly up to 45.8 µM; note: nearly all actives have a fitted effect of over 35% in size
Method in brief: as §1

[11] = Cellular viability qHTS for adrenocortical cancer (ACC) cell line SW-13 (AID 1963989); conditions: SW-13 ACC cells viability, CellTiter-Glo, 48 h; activity (max response): stronger effect = lower value; note: nearly all actives have a fitted effect of over 65% in size;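 for activity (max response): cells grown in serum-free medium with ITS supplement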
Method in brief: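 IC50 and maximal-response values come from four-parameter logistic fits of titration data. SW-13 cells in serum-free medium received compounds (up to 46 uM final) for 48 h before CellTiter-Glo luminescence.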
Potency is the fitted concentration of half-maximal effect.

Structure (SMILES)	Potency [1]	Potency [2]	Potency [3]	Potency [4]	Potency [5]	Potency [6]	Potency [7]	Potency [8]	Potency [9]	Potency [10]	activity (max response) [11] [%]	Potency [11]
COc1ccc(Nc2nccc(NCCO)n2)cc1	inactive	inactive	inactive	inactive	inactive	inactive	inactive	inactive	inactive			
CCCCC(=O)O[C@]1(C(=O)CO)[C@@H](C)C[C@H]2[C@@H]3CCC4=CC(=O)C=C[C@]4(C)[C@@]3(F)[C@@H](O)C[C@@]21C	inactive	inactive							inactive	inactive		
Cc1ccc(C2=Nc3ccc(Cl)cc3OC2)cc1	inactive	inactive			20.9 µM (active)					inactive	-18.7	
NC(=O)N1c2ccccc2CC(=O)c2ccccc21	inactive	inactive	inactive	inactive	inactive	inactive	inactive	inactive			10.8	
C=CCNC1=C2C[C@@H](C)C[C@H](OC)[C@@H](O)[C@@H](C)C=C(C)[C@H](OC(N)=O)[C@@H](OC)C=CC=C(C)C(=O)NC(=CC1=O)C2=O	5.26 µM (active)	5.9 µM (active)				0.526 µM (active)	0.332 µM (active)	0.332 µM (active)		5.9 µM (active)		
CC1(C)CCC(c2ccc(Cl)cc2)=C(CN2CCN(c3ccc(C(=O)NS(=O)(=O)c4ccc(N[C@H](CCN5CCOCC5)CSc5ccccc5)c(S(=O)(=O)C(F)(F)F)c4)cc3)CC2)C1	0.662 µM (active)	0.264 µM (active)	0.118 µM (active)	0.264 µM (active)	0.166 µM (active)	0.0833 µM (active)	0.0526 µM (active)	0.0526 µM (active)	inactive		11.1	
C[C@]12CCC(=O)C=C1CC[C@@H]1[C@H]2[C@@H](O)C[C@@]2(C)[C@H]1CC[C@]2(O)C(=O)CO	inactive	inactive				inactive				inactive		
O=C1c2c(O)cc(O)cc2O[C@H](c2cc(O)c(O)c(O)c2)[C@H]1O	inactive	inactive			inactive			5.26 µM (active)		inactive		
COc1ccc2nc(S(=O)Cc3ncc(C)c(OC)c3C)[nH]c2c1 (stereo not given)	inactive	inactive	inactive	inactive	inactive	inactive	inactive	inactive	inactive		-12.3	
C[C@@H]1CN(Cc2ccc(F)cc2)[C@@H](C)CN1C(=O)c1cc2c(C(=O)C(=O)N(C)C)cn(C)c2cc1Cl	inactive	inactive	inactive	inactive	inactive	inactive			inactive			
COc1cc(N2CCN(C)CC2)ccc1Nc1nc(N)c(C(=O)c2c(Cl)cccc2Cl)s1	inactive	inactive					20.9 µM (active)	20.9 µM (active)		inactive		
COc1cc2nc(-c3ccc(N4CCN(C)CC4)cc3)nc(NCCN3CCOCC3)c2cc1OC	1.66 µM (active)	0.743 µM (active)	5.26 µM (active)	2.64 µM (active)	2.96 µM (active)	0.166 µM (active)	0.469 µM (active)	0.372 µM (active)	3.55 µM (active)			17.8 µM (active)
CNC(=O)[C@H](CC1=CN=C2C=CCC=C12)NC(=O)[C@@H](CC(=O)NO)CC(C)C	8.33 µM (active)	8.33 µM (active)					inactive	inactive		5.9 µM (active)		
COC1=C(OC)C(=O)C(CC=C(C)CCC=C(C)CCC=C(C)CCC=C(C)CCC=C(C)CCC=C(C)CCC=C(C)CCC=C(C)CCC=C(C)CCC=C(C)C)=C(C)C1=O	inactive	inactive	inactive	inactive	inactive	inactive	inactive	inactive				
CC(=O)O[C@]1(C(C)=O)CC[C@H]2[C@@H]3C=C(C)C4=CC(=O)CC[C@]4(C)[C@@H]3CC[C@@]21C	inactive	inactive	inactive	inactive	inactive	inactive	inactive	inactive				
CC=CC1=C(C(=O)O)N2C(=O)[C@H](NC(=O)[C@H](N)c3ccc(O)cc3)[C@@H]2SC1	1.18 µM (active)	2.64 µM (active)	9.35 µM (active)	13.2 µM (active)	9.35 µM (active)	inactive	inactive	inactive				
CCOC(=O)O[C@]1(C(=O)OCCl)CC[C@@H]2[C@H]3CCC4=CC(=O)C=C[C@]4(C)[C@@H]3[C@@H](O)C[C@@]21C	inactive	inactive	inactive	inactive	inactive	inactive	inactive	inactive				
CC(C)CN(C[C@@H](O)[C@H](Cc1ccccc1)NC(=O)O[C@H]1CO[C@H]2OCC[C@H]21)S(=O)(=O)c1ccc(N)cc1	inactive	inactive				3.72 µM (active)				inactive		
